# Screening data: PubChem BioAssay, National Center for Advancing Translational Sciences (NCATS)
# VP16 counter: VP16 counterscreen qHTS for inhibitors of ROR gamma transcriptional activity; Potency, µM (top dose mostly 53.6 µM), for the others: at the highest dose activity, negative = inhibition, hits mostly inhibitors; 310,000 tested, 3.5% active; AID 2546, 2010; Drosophila S2 Gal4-VP16 UAS-luciferase, luminescence, 20 h;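 also: Gal4-VP16 expression switched on by copper sulfate through the metallothionein promoter; % is scaled to controls: 0 for no effect and ±100 for the full control effect; nearly all actives have a fitted effect of over 50% in size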
# HepG2 tox-1: qHTS for Inhibitors of TGF-b: Cytotox Counterscreen | HepG2 CAGA-GFP viability, ATP luminescence, 18 h | Potency, µM (doses to about 46.1 µM), for inactives: at the highest dose activity change, negative = cytotoxicity, hits mostly cytotoxic | 410,000 tested, 0.76% active | AID 588856, 2011
#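 CellTiter-Glo luminescence gave cytotoxicity after 18 hours at 37 degrees C. The cells were HepG2 CAGA-GFP in 1% FBS DMEM, stimulated with 500 pg/mL TGF-beta after compound addition. %Activity was normalised to no-cell wells (complete cell-killing) and DMSO (no toxicity), and curves were fitted and classified.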
# TGFb SMAD3 inh: qHTS for Inhibitors of TGF-b; HepG2 CAGA-GFP TGF-b/SMAD3 reporter, GFP fluorescence, 18 h; TGF-beta stimulated, 500 pg/mL final; Potency, µM (titrated, usually from 46.1 µM), without a hit: at the top dose activity, negative = inhibition, hits mostly inhibitors; 410,000 tested, 1.2% active; AID 588855, 2011; also: % is scaled to controls: 0 for no effect and ±100 for the full control effect; nearly all actives have a fitted effect of over 65% in size
#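 First, reporter cells (HEPG2 CAGA-GFP) rested 2 h at 37 degrees C. Next, compounds were pinned in and TGF-beta added to 500 pg/mL final. After 18 h, GFP was imaged per cell and summed per well.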
# ATXN viability: Viability Counterscreen for Primary qHTS for Inhibitors of ATXN expression. Potency, µM (highest dose often 56.7 µM), most hits filed as cytotoxic. S2 cells (HEK-293 line with an ATXN2-luciferase reporter) viability, CellTiter-Fluor protease fluorescence, 24 h. 400,000 tested, 0.49% active. AID 651635, 2014; also: nearly all actives have a fitted effect of over 40% in size
# RORgamma inh: qHTS for inhibitors of ROR gamma transcriptional activity. Drosophila S2 Gal4-RORgamma UAS-luciferase reporter, 20 h. Potency, µM (top dose mostly 53.6 µM), for inactives: at the highest dose activity change, negative = inhibition, most hits filed as inhibitors. 310,000 tested, 5.4% active; also: % is scaled to controls: 0 for no effect and ±100 for the full control effect; nearly all actives have a fitted effect of over 60% in size
# Target sequence (P51450 whole entry, looked up, the tested form may be a part): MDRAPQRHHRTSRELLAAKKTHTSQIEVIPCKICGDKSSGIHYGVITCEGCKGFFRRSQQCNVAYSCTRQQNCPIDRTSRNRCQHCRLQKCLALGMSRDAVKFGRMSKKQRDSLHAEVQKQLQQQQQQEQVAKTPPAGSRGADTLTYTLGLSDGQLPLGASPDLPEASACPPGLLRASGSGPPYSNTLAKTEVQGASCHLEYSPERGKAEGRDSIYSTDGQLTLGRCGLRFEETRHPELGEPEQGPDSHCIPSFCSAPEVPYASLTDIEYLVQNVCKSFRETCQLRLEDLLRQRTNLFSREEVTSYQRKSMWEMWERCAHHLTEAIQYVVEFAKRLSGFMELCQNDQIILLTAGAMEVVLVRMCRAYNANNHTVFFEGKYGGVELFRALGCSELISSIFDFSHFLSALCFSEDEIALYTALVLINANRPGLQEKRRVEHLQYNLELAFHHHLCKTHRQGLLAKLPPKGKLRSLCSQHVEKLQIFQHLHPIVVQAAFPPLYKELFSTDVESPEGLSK
#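 Drosophila Schneider cells stably carrying a metallothionein-driven Gal4 DBD–ROR gamma fusion and a UAS-Photinus luciferase reporter were exposed to compound for 1 hr, then induced with copper sulfate (700 uM final) for 20 hr at ambient temperature before luminescence reading.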
# ATXN2 expr inh: Primary qHTS for Inhibitors of ATXN expression; HEK-293 ATXN2-luciferase reporter, luminescence, 24 h; Potency, µM (titrated, usually from 57 µM), for inactives: at the highest dose activity change, negative = inhibition, usual class: inhibitors; 360,000 tested, 0.72% active; AID 1745845, 2022; also: % is scaled to controls: 0 for no effect and ±100 for the full control effect; nearly all actives have a fitted effect of over 55% in size
#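 qHTS (up to 57 uM final) was run with 24 h compound exposure of reporter cells at 37 °C. Each well was multiplexed: SteadyGlo luminescence measured ATXN2-luciferase expression after a fluorogenic Gly-Phe-AFC viability readout (25 uM final).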
# TGFb confirm: qHTS for Inhibitors of TGF-b: Confirmation of Cherry Picks | AID 720534, 2013 | Potency, µM (top dose mostly 46.1 µM), for the others: at the top dose activity, negative = inhibition, hits mostly inhibitors | shares compounds with TGFb SMAD3 inh | 1,600 tested, 63% active | HepG2 CAGA-GFP TGF-b reporter, GFP fluorescence, 18 h; cells stimulated with TGF-beta, 500 pg/mL; also: % is scaled to controls: 0 for no effect and ±100 for the full control effect; nearly all actives have a fitted effect of over 65% in size
# HepG2 tox-2: qHTS for Inhibitors of TGF-b: Cytotox Counterscreen for Cherry Picks | shares compounds with TGFb SMAD3 inh | HepG2 CAGA-GFP viability, ATP luminescence, 18 h; cells stimulated with TGF-beta, 500 pg/mL | Potency, µM (top dose mostly 46.1 µM), without a hit: top-dose activity, negative = cytotoxicity, hits mostly inhibitors | 1,600 tested, 27% active | AID 720535, 2013; also: % is scaled to controls: 0 for no effect and ±100 for the full control effect; nearly all actives have a fitted effect of over 70% in size
# TGFb CCL64 inh: qHTS for Inhibitors of TGF-b: CCL64 Cells Orthogonal Assay for Cherry Picks; shares compounds with TGFb SMAD3 inh; CCL64 CAGA-GFP reporter, TGF-b stimulated, GFP fluorescence, 18 h; Potency, µM (series often up to 46.1 µM), for inactives: at the top dose activity, negative = inhibition, actives largely listed as inhibitors; 1,600 tested, 41% active; AID 720536, 2013; also: nearly all actives have a fitted effect of over 65% in size
# COP TGFb inh: qHTS for Inhibitors of TGF-b: Hit Validation in HepG2 Cells using COP promoter; shares compounds with TGFb SMAD3 inh; HepG2 COP-GFP TGF-b reporter, GFP fluorescence, 18 h; cells stimulated by added recombinant TGF-beta; Potency, µM (series often up to 46.1 µM), for inactives: at the highest dose activity, negative = inhibition, usual class: inhibitors; 1,600 tested, 3% active; AID 720537, 2013; also: nearly all actives have a fitted effect of over 70% in size
# * hit, by the source's call; i = inactive; ? = inconclusive; · = no result given; [ ] = remark or other dose. This is a sample that favours compounds with a hit; in the whole collection about 6.1% have one here. Calls follow the shape of the dose curve; as a rule, active = well fitted curve in the direction sought with a large enough effect; inconclusive = small, poorly fitted or top-dose-only effect, or another doubt; inactive = no such curve, though single readings can be large; an effect the other way counts as inactive or inconclusive. Potency is read from the fitted curve at half-maximal effect.
SMILES,VP16 counter,HepG2 tox-1,TGFb SMAD3 inh,ATXN viability,RORgamma inh,ATXN2 expr inh,TGFb confirm,HepG2 tox-2,TGFb CCL64 inh,COP TGFb inh
CCCC(=O)NC(c1cccc([N+](=O)[O-])c1)c1ccc2cccnc2c1O (stereo not given),·,-16%,-28%,?,·,·,·,·,·,·
O=c1c2[nH]c3ccccc3c2ncn1C1CCCCC1,-8%,-37%,4%,i,44%,30%,·,·,·,·
CCc1ccc(-c2cc(C)no2)cc1S(=O)(=O)N1CCCN(Cc2ccc(F)cc2)C1,-1%,-66%,10µM*,i,-40%,-39%,?,?,?,67%
CCc1nnc(NC(=O)c2nc(S(C)(=O)=O)ncc2Cl)s1,·,17%,2%,?,·,?,·,·,·,·
O=C(Nc1ccc(F)c(Cl)c1)C1Cc2c(-c3ccc(Cl)cc3)ccnc2O1 (stereo not given),·,-19%,16µM*,?,·,?,10µM*,?,18µM*,82%
O=C(Nc1ccc(OC(F)(F)F)cc1)c1sccc1NCc1ccnc2ccccc12,·,·,·,·,·,78%,·,·,·,·
Cc1cc(C)nc(/N=C(\N)Nc2ccccc2-c2ccccc2)n1,13µM*,-34%,10µM*,i,?,?,?,?,?,71%
COc1ccc(C(=O)/C(C#N)=N/Nc2cccc([N+](=O)[O-])c2)cc1,-3%[10 µM],-19%,10µM*,11µM*,?,·,5.2µM*,?,8.2µM*,46%
COc1ccccc1NC(=S)N(Cc1ccccn1)Cc1ccccc1Cl,-1%,7%,11%,i,33%,17%,·,·,·,·
Cc1ccc(-c2noc(C(C)NS(=O)(=O)c3ccc(C)cc3)n2)cc1 (stereo not given),·,-25%,-22%,?,·,-16%,·,·,·,·
O=c1cc(O)n(C2CCCCCC2)c(=O)[nH]1,17%,-2%,-4%,i,8%,-1%,·,·,·,·
Cn1cc(S(=O)(=O)c2ccc(Cl)cc2)c(=O)c2cc(F)c(N3CCOCC3)cc21,·,-4%,?,·,·,·,·,·,·,·
Cc1ccsc1/C=N/NC(=O)c1cc(-c2ccncc2)nc2ccccc12,8.9µM*,-14%,?,i,1.8µM*,-8%,-71%,-27%,6.5µM*,-16%
CCCC(=O)NC(c1ccc(Cl)cc1)c1ccc2cccnc2c1O (stereo not given),2.8µM*,-20%,?,?,2.2µM*,7.1µM*,?,?,5.2µM*,28%
CCOc1cc2c(cc1O)C(=NOC)CC1C2CCC2(C)C(O)CCC12 (stereo not given),·,-17%,18µM*,i,·,11%,7.3µM*,-7%,7.3µM*,-2%
O=S(=O)(CCOc1ccccc1)c1nc2ccccc2[nH]1,-12%,-33%,16µM*,i,?,31%,6.5µM*,23µM*,16µM*,?
Cc1ccc(N2CCN(c3nc4ccc(C(=O)c5ccccc5)cc4n4cnnc34)CC2)c(C)c1,·,-11%,0%,·,·,·,·,·,·,·
Cn1cnnc1Sc1ccc(/C=C/C(=O)c2ccc(O)cc2)cc1[N+](=O)[O-],?,-3%,?,7.1µM*,10µM*,·,2.6µM*,9.2µM*,23µM*,?
N#C/C(=C\c1ccc(-c2ccc(Cl)c(C(=O)O)c2)o1)c1nc2ccccc2[nH]1,·,2%,31%,·,·,·,·,·,·,·
CCCC(=O)Nc1nnc(SCc2cc(=O)n3ccccc3n2)s1,·,9%,-11%,·,·,·,·,·,·,·
S=c1[nH]nc(C2CCCCC2)n1/N=C/c1c(Cl)cccc1Cl,?,2%,-6%,i,?,-5%,·,·,·,·
Cc1ccc(N2CC(NC(=O)c3ccco3)CC2=O)cc1 (stereo not given),·,4%,28%,·,·,·,·,·,·,·
COc1ccc2[nH]c3c(c2c1)CCN1C(=O)C(CC(=O)NCCC2=CCCCC2)C[C@H](C(=O)N2CCOCC2)[C@@]31C (stereo not given in full),·,0%,?,i,·,0%,·,·,·,·
COc1ccc(NCc2nc3ccccc3n2CCOc2ccc(C)cc2)cc1,?,-32%,14µM*,?,20µM*,?,13µM*,?,8.2µM*,40%
Cc1ccccc1CCNC(=O)c1ccc(Cl)c(S(=O)(=O)N2CC(C)OC(C)C2)c1 (stereo not given),·,4%,10µM*,?,·,-35%,16µM*,?,?,3%
Cc1ccc(-n2c(C)cc(/C=N/NC(=O)CC3(C)OCCO3)c2C)c(C)c1,6%,-8%,-4%,i,-11%,-3%,·,·,·,·
CCOC(=O)c1sc(NC(=O)Nc2ccc(Cl)cc2)cc1C,-5%[0.365 µM],-27%,5.6µM*,i,?,?,?,?,16µM*,83%
CCN(c1ccccc1)S(=O)(=O)c1ccc(NC(=O)c2nc(S(C)(=O)=O)ncc2Cl)cc1,3.2µM*,6.3µM*,6.3µM*,·,6.3µM*,13µM*,4.1µM*,5.2µM*,1.5µM*,6.5µM*
